The panel holds about 83,000 compounds, 20% with a hit somewhere; the sample as a whole holds those more often.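 Compound tested at a single concentration for 48 hours in 96-well plates; a percent growth value below 10 was scored as active.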 Calls of active or inactive are those of the source.
How the values were obtained:
Assay in all cases: NCI-60 one-dose screen, 48 h (100 = growth as untreated, 0 = no growth, -100 = all killed)
Conditions in all cases: 10 µM unless noted
HCT-15 colon = tested on: HCT-15 colon
HT29 colon = tested on: HT29 colon
SNB-75 CNS = tested on: SNB-75 CNS
SNB-19 CNS = tested on: SNB-19 CNS
U251 CNS = tested on: U251 CNS
SK-MEL-5 melanoma = tested on: SK-MEL-5 melanoma
UACC-62 melanoma = tested on: UACC-62 melanoma
LOX IMVI melanoma = tested on: LOX IMVI melanoma
SK-MEL-28 melanoma = tested on: SK-MEL-28 melanoma
PC-3 prostate = tested on: PC-3 prostate

Measured: growth

CN(C)CCCn1c2c(c3cnccc3c1=O)C(=O)c1ccccc1-2
active: HCT-15 colon -3.54% | HT29 colon -2.38% | SNB-19 CNS 1.02% | U251 CNS 0.151% | SK-MEL-5 melanoma -75.8% | UACC-62 melanoma -64.6% | LOX IMVI melanoma -44.9% | SK-MEL-28 melanoma -28.1%
inactive: SNB-75 CNS 10.6%

C=C(C)[C@@H]1CC[C@]2(C(=O)N3CCNCC3)CC[C@]3(C)[C@H](CC[C@@H]4[C@@](C)(CCC(=O)N5CCNCC5)[C@H](C(=C)C)CC[C@]43C)[C@@H]12
active: U251 CNS 7.62%
inactive: HCT-15 colon 30.8% | HT29 colon 26.1% | SNB-75 CNS 86.3% | SNB-19 CNS 99% | SK-MEL-5 melanoma 89.7% | UACC-62 melanoma 104% | LOX IMVI melanoma 44.4% | SK-MEL-28 melanoma 96.7%

CC(C)C1C2=C(NCCN1C(=O)c1ccncc1)C(C)(C)N(Cc1ccccc1)C2=O (stereo not given)
inactive: HCT-15 colon 103% | HT29 colon 92.8% | SNB-75 CNS 81.7% | SNB-19 CNS 101% | U251 CNS 100% | SK-MEL-5 melanoma 105% | UACC-62 melanoma 95.6% | LOX IMVI melanoma 95.5% | SK-MEL-28 melanoma 114%

Fc1cccc(CNc2c3ccccc3nc3ccccc23)c1
inactive: HCT-15 colon 22.9% | HT29 colon 14.3% | SNB-75 CNS 63% | SNB-19 CNS 35.9% | U251 CNS 35.2% | SK-MEL-5 melanoma 60.5% | UACC-62 melanoma 50.3% | LOX IMVI melanoma 12.3% | SK-MEL-28 melanoma 78.5%

CCCN(CCSSCCNc1nc(N(C)O)nc(N(C)O)n1)c1nc(N(C)O)nc(N(C)O)n1
inactive: HCT-15 colon 69.3% | HT29 colon 78.4% | SNB-75 CNS 73.8% | SNB-19 CNS 44.7% | U251 CNS 32.8% | SK-MEL-5 melanoma 80.9% | UACC-62 melanoma 81.3% | LOX IMVI melanoma 70.7% | SK-MEL-28 melanoma 67.1%

CN(C)c1ccc(/C=N\NC(=O)c2ccc3nc(-c4ccc(Cl)cc4)[nH]c3c2)cc1
active: HT29 colon 4.33% | U251 CNS 1.62%
inactive: HCT-15 colon 66.8% | SNB-75 CNS 97.2% | SNB-19 CNS 60.4% | SK-MEL-5 melanoma 89% | UACC-62 melanoma 88.2% | LOX IMVI melanoma 34% | SK-MEL-28 melanoma 71.9%

CCCOC(=O)Nc1nc2ccc(SCC)cc2s1
inactive: HCT-15 colon 54.3% | HT29 colon 31.3% | SNB-75 CNS 90.5% | SNB-19 CNS 84.5% | U251 CNS 85% | SK-MEL-5 melanoma 83.6% | UACC-62 melanoma 61.2% | LOX IMVI melanoma 71.1% | SK-MEL-28 melanoma 85.9%

COc1cccc(-c2cn3nc(-c4cn(C)c5ccccc45)sc3n2)c1
inactive: HCT-15 colon 73.7% | HT29 colon 91.1% | SNB-75 CNS 83.1% | SNB-19 CNS 91.7% | U251 CNS 97.7% | SK-MEL-5 melanoma 84.2% | UACC-62 melanoma 77.9% | LOX IMVI melanoma 97.6% | SK-MEL-28 melanoma 95.1%

COc1ccc(C2CC(c3ccccc3)=NN2C(=O)c2cc(OC)c(OC)c(OC)c2)cc1O (stereo not given)
inactive: HCT-15 colon 16.2% | HT29 colon 36% | SNB-75 CNS 34.7% | SNB-19 CNS 47.3% | U251 CNS 20.6% | SK-MEL-5 melanoma 22.4% | UACC-62 melanoma 25.9% | LOX IMVI melanoma 42.9% | SK-MEL-28 melanoma 64.9%

CCOC(=O)/C=C1\S/C(=N\Nc2cc(=O)[nH]c3ccc(Br)cc23)N(c2ccccc2)C1=O
inactive: HCT-15 colon 42.3% | HT29 colon 104% | SNB-75 CNS 80.4% | SNB-19 CNS 90.4% | U251 CNS 77.1% | SK-MEL-5 melanoma 98.3% | UACC-62 melanoma 78.6% | LOX IMVI melanoma 90.6% | SK-MEL-28 melanoma 95.3%

NS(=O)(=O)c1ccc(C(=O)N=Nc2c(O)[nH]c3ccc(Cl)cc23)cc1
inactive: HCT-15 colon 99.4% | HT29 colon 99.7% | SNB-75 CNS 89% | SNB-19 CNS 91.3% | U251 CNS 99.7% | SK-MEL-5 melanoma 103% | UACC-62 melanoma 105% | LOX IMVI melanoma 102% | SK-MEL-28 melanoma 114%

Cc1cn(C)cn1
inactive: HCT-15 colon 99% | HT29 colon 98.7% | SNB-75 CNS 98.7% | SNB-19 CNS 107% | U251 CNS 98% | SK-MEL-5 melanoma 112% | LOX IMVI melanoma 94.6% | SK-MEL-28 melanoma 109%

CC12OC(CC(O)C1O)n1c3ccccc3c3c4c(c5c6ccccc6n2c5c31)C(=O)N(CCN1CCCC1)C4=O (stereo not given)
inactive: HCT-15 colon 10.5% | SNB-75 CNS 10.2% | SNB-19 CNS 13.4% | U251 CNS 11.8% | SK-MEL-5 melanoma 28.9% | UACC-62 melanoma 19.3% | SK-MEL-28 melanoma 63%
active: HT29 colon 5.08% | LOX IMVI melanoma -2.77%

c1csc(-c2cn3nc(-c4c[nH]c5ccccc45)sc3n2)c1
active: HT29 colon 6.1% | SNB-75 CNS -4.32%
inactive: HCT-15 colon 21.6% | SNB-19 CNS 28.7% | U251 CNS 23.7% | SK-MEL-5 melanoma 19.5% | UACC-62 melanoma 32.5% | LOX IMVI melanoma 28.8% | SK-MEL-28 melanoma 48.5%

CSc1ccc2c3c(n(C[C@H](O)CO)c(=O)c2c1)-c1ccccc1C3=O
inactive: HCT-15 colon 18.6% | HT29 colon 16.5% | SNB-75 CNS 61.2% | SNB-19 CNS 32.6% | U251 CNS 14.2% | PC-3 prostate 44.5% | SK-MEL-5 melanoma 44.3% | SK-MEL-28 melanoma 72.3%
active: LOX IMVI melanoma -3.11%

C=C1C(=O)O[C@@H]2C3C(=C(C)CC[C@@H]12)CC1O[C@]13C (stereo not given in full)
inactive: HCT-15 colon 50.4% [6.75 µM] | HT29 colon 85.5% [6.75 µM] | SNB-75 CNS 86.1% [6.75 µM] | SNB-19 CNS 92.8% [6.75 µM] | U251 CNS 90.3% [6.75 µM] | SK-MEL-5 melanoma 55.6% [6.75 µM] | UACC-62 melanoma 74.6% [6.75 µM] | LOX IMVI melanoma 51.8% [6.75 µM] | SK-MEL-28 melanoma 90.4% [6.75 µM]

COc1ccc(OC)c(Nc2nnc(-c3cc(OC)c(OC)c(OC)c3)o2)c1
inactive: HCT-15 colon 99% | HT29 colon 86.8% | SNB-75 CNS 101% | SNB-19 CNS 96.7% | U251 CNS 105% | SK-MEL-5 melanoma 93.9% | UACC-62 melanoma 87.8% | LOX IMVI melanoma 97.9% | SK-MEL-28 melanoma 102%

N#Cc1nn(-c2cc(=O)[nH]c3ccc(Br)cc23)c(N)c1C#N
inactive: HCT-15 colon 99.3% | HT29 colon 94.8% | SNB-75 CNS 87.3% | SNB-19 CNS 105% | U251 CNS 106% | SK-MEL-5 melanoma 101% | UACC-62 melanoma 86.6% | LOX IMVI melanoma 102% | SK-MEL-28 melanoma 101%

O=C(NCCCCCCNC(=O)OCc1ccc2c(Cl)cc(Cl)c(O)c2n1)OCc1ccc2c(Cl)cc(Cl)c(O)c2n1
inactive: SNB-19 CNS 51.4%
active: HCT-15 colon -29.1% | HT29 colon -75% | SNB-75 CNS -96.2% | U251 CNS -92.2% | SK-MEL-5 melanoma -95.5% | UACC-62 melanoma -94.3% | LOX IMVI melanoma -88.7% | SK-MEL-28 melanoma -89.8%

O=Nc1ccc(NC(=O)Nc2ccc([N+](=O)[O-])cc2)cc1
inactive: HCT-15 colon 83.2% | HT29 colon 100% | SNB-75 CNS 96.4% | SNB-19 CNS 107% | U251 CNS 92.5% | SK-MEL-5 melanoma 86.7% | UACC-62 melanoma 76.9% | LOX IMVI melanoma 88.8% | SK-MEL-28 melanoma 108%

O=C(Nc1ccc(Nc2ccncc2)cc1)c1ccc(Nc2ccnc3ccc([N+](=O)[O-])cc23)cc1
inactive: HCT-15 colon 99.3% | HT29 colon 102% | SNB-75 CNS 97.8% | SNB-19 CNS 117% | U251 CNS 95.5% | SK-MEL-5 melanoma 97.5% | UACC-62 melanoma 101% | LOX IMVI melanoma 90.6% | SK-MEL-28 melanoma 109%

CCOC(=O)c1cnn(CC(C)O)c1NC(=O)NCc1ccccc1C(F)(F)F (stereo not given)
inactive: HCT-15 colon 101% | HT29 colon 82.1% | SNB-75 CNS 93.6% | SNB-19 CNS 103% | U251 CNS 101% | SK-MEL-5 melanoma 102% | UACC-62 melanoma 91.8% | LOX IMVI melanoma 100% | SK-MEL-28 melanoma 103%

O=C(Nc1nc(Cl)nc(Nc2ccc(N3CCOCC3=O)cc2)n1)c1ccc(Cl)s1
inactive: HCT-15 colon 94.2% | HT29 colon 94.3% | SNB-75 CNS 103% | U251 CNS 85.4% | PC-3 prostate 85.4% | SK-MEL-5 melanoma 91.3% | UACC-62 melanoma 87% | LOX IMVI melanoma 62.1% | SK-MEL-28 melanoma 96%

Cc1ccc2nc(-c3ccc(C(=O)N/N=C/c4ccc([N+](=O)[O-])cc4)cc3)[nH]c2c1
inactive: HCT-15 colon 102% | HT29 colon 102% | SNB-75 CNS 97.1% | U251 CNS 107% | SK-MEL-5 melanoma 98.5% | UACC-62 melanoma 97.4% | LOX IMVI melanoma 98.8% | SK-MEL-28 melanoma 112%

O=[N+]([O-])c1ccccc1Sc1ccccc1[N+](=O)[O-]
inactive: HCT-15 colon 99.1% | HT29 colon 92% | SNB-75 CNS 80.8% | U251 CNS 90.6% | PC-3 prostate 87.5% | SK-MEL-5 melanoma 97.3% | UACC-62 melanoma 100% | LOX IMVI melanoma 91.8% | SK-MEL-28 melanoma 109%

Nc1cccc(-c2ccc(COc3ccc(CC4SC(=O)NC4=O)cc3)cc2)c1 (stereo not given)
inactive: HCT-15 colon 34.3% | HT29 colon 100% | SNB-75 CNS 54.4% | U251 CNS 45.9% | PC-3 prostate 59.7% | SK-MEL-5 melanoma 14.8% | UACC-62 melanoma 55.4% | LOX IMVI melanoma 57.5% | SK-MEL-28 melanoma 55.9%

COc1cc(C=Nc2oc(-c3ccccc3)c(-c3ccccc3)c2C#N)cc(CN2CCCC2)c1O
inactive: HCT-15 colon 103% | HT29 colon 107% | SNB-75 CNS 66.8% | U251 CNS 93.2% | PC-3 prostate 86.8% | SK-MEL-5 melanoma 104% | UACC-62 melanoma 86.5% | LOX IMVI melanoma 96.5% | SK-MEL-28 melanoma 112%

CCOC(=O)/C(=C(/C)NCC(C)C)c1cc(O)c(O)c2c(C)cc(=O)[nH]c12
inactive: HCT-15 colon 29.8% | HT29 colon 111% | SNB-75 CNS 78.2% | U251 CNS 46.8% | PC-3 prostate 34.3% | SK-MEL-5 melanoma 43.2% | UACC-62 melanoma 66.8% | LOX IMVI melanoma 38.1% | SK-MEL-28 melanoma 71%
